Shown are actives, neighbours in structure and some others; about 2.1% of the full set was active somewhere.
Shn3 3UTR inh – inhibitors of Schnurri-3 3'UTR reporter in osteoblasts | Clone20 osteoblast Shn3 3'UTR firefly luciferase, 24 h | inhibition, % at 12.5 µM | 0.52% of 360,000 active | AID 588674;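 active means mean inhibition of at least 75% with every replicate also reaching 75%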
EBV LMP1 NFkB – reduces LMP1-driven NF-kappaB luciferase signal | AID 504558 | 0.69% of 350,000 active | inhibition, % at 12.5 µM | LMP1-induced NF-kappaB luciferase reporter cells, luminescence; in the data active means inhibition above about 41%
PAX8 reporter – PAX8 transcriptional activity inhibition. RMG-I TPO-luciferase reporter, SteadyGlo, 24 h. inhibition, % at 12.6 µM. 1.2% of 360,000 active. AID 652154;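 active means mean replicate inhibition at least 60% with every replicate also reaching 60%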;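 further: luciferase light reporting Pax8 driven TPO promoter activity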
TRPM1 prom inh – MITF TRPM1 promoter inhibition in SK-MEL-5 cells; 0.83% of 330,000 active; SK-MEL-5 TRPM1 promoter luciferase, 24 h; inhibition, % at 12.5 µM;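 active means mean inhibition across replicates of 60% or more, whatever share of single replicates reaches that level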
aSyn UTR inh – MLPCN primary screen, SNCA 5' untranslated region. alpha-synuclein 5'UTR reporter, inhibitor activity. inhibition, % (tested at 7.5 µM). 0.82% of 300,000 active. AID 1813; in the data active means inhibition above about 60%;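 further: H4 neuroglioblastoma cells stably carrying SNCA 5'UTR luciferase fusion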
Of the large screens only hits and unclear results are named; the others gave an inactive call.

CCOc1ccc(OCc2ccc(C(=O)N3CCCC3)o2)cc1	none (no result: PAX8 reporter)
Cc1ccc(C(C)n2cc(C(=O)NCCN3CCN(C)CC3)nn2)cc1 (stereo not drawn)	none (no result: PAX8 reporter)
COC(=O)CCC(=O)Nc1sc(C)c(C)c1C(N)=O	none (no result: PAX8 reporter)
COc1cc(C2c3cc4c(cc3OC(NNC(N)=S)C2C)OCO4)cc(OC)c1OC (stereo not drawn)	PAX8 reporter 85 (no result: aSyn UTR inh)
CCOc1ccc(N=Cc2ccc(N(C)C)cc2)c(O)c1	none (no result: PAX8 reporter, TRPM1 prom inh, aSyn UTR inh)
CN(C)CCCN1c2ccccc2CCc2ccc(Cl)cc21	none
Cn1ccc(C(=O)N2CCCc3ccccc32)n1	none (no result: PAX8 reporter)
COc1cc(S(=O)(=O)N(Cc2cccc(OC)c2OC)CC2CCCO2)ccc1-n1cnnn1 (stereo not drawn)	none
CCOc1ccc(C(=O)NC(=S)N(Cc2ccccc2)Cc2ccccc2)cc1	EBV LMP1 NFkB 50.5 (no result: PAX8 reporter)
CCCOc1ccc(C(=O)NNC(=S)NC(=O)c2ccccc2)cc1	aSyn UTR inh 79.6
COc1ccc(S(=O)(=O)N2CCCCC2)cc1NC(=O)CNc1ccccc1N1CCCC1=O	none (no result: aSyn UTR inh)
C/C(CC(=O)Nc1ccc2ccccc2c1)=N\NC(=O)c1ccc(O)c(O)c1	none
CC1(C)CC(NC(=O)c2ccc(Cl)c(S(=O)(=O)N(Cc3ccccc3)c3ccccc3)c2)CC(C)(C)N1	TRPM1 prom inh 91.7
C[C@H]1CN([C@@H](C)CO)C(=O)Cc2cc(NS(=O)(=O)c3ccc(F)cc3)ccc2O[C@@H]1CN(C)Cc1ccc(-c2ccccc2)cc1	none (no result: Shn3 3UTR inh, EBV LMP1 NFkB, TRPM1 prom inh, aSyn UTR inh)
CCCSc1nc2c(cnn2-c2ccccc2)c(=O)[nH]1	none
COc1ccc(-c2noc(CCCC(=O)NC3CCCC3)n2)cc1	aSyn UTR inh 62.4
Cc1cccc(CS(=O)(=O)c2ncc(Cl)c(C(=O)NCc3ccc4c(c3)OCO4)n2)c1	Shn3 3UTR inh 94.0, TRPM1 prom inh inconclusive
CCN(CC)CCNC(=O)c1ccc(NC(=O)c2ccc(S(=O)(=O)N3CCCCCC3)cc2)cc1	none
CC(=NNc1ccc2ccccc2n1)c1ccccn1	PAX8 reporter 113.7 (no result: Shn3 3UTR inh, EBV LMP1 NFkB, TRPM1 prom inh, aSyn UTR inh)
COc1c(Cl)cc(C(=O)NN)cc1Cl	aSyn UTR inh 99
COc1ccc(Cn2c(SCc3ccccc3C)nc3cc(OC)c(OC)cc3c2=N)cc1	Shn3 3UTR inh 90, TRPM1 prom inh 84, aSyn UTR inh 93 (no result: PAX8 reporter)
C#CCOc1c(Br)cc(/C=C2/C(=O)ON=C2C)cc1OCC	none
Clc1ccc(-c2c[n+](Cc3ccc(Cl)cc3Cl)c3n2CCCCC3)cc1	none
CCCCOc1ccc(C(=O)NNC(=S)NC(=O)CC)cc1	aSyn UTR inh 85.4 (no result: PAX8 reporter)
COc1ccc(OC)c2sc(N(CCCN(C)C)C(=O)c3ccc(S(=O)(=O)N4CCc5ccccc5C4)cc3)nc12	aSyn UTR inh 100.3 (no result: Shn3 3UTR inh, EBV LMP1 NFkB, PAX8 reporter, TRPM1 prom inh)
CC(C)C[C@H](NC(=O)c1[nH]cnc1C(=O)N[C@@H](Cc1ccccc1)C(=O)OC(C)(C)C)C(=O)OCc1ccccc1	none
Cc1ccccc1N1CN(Cc2ccco2)CNC1=S	PAX8 reporter 61.0
C=CC[C@@H](CC(=O)N(CCO)Cc1ccccc1)C(=O)NC[C@H](OC(=O)[C@@H](CC=C)Cc1ccc(F)cc1)c1ccccc1	PAX8 reporter 83.6 (no result: aSyn UTR inh)
COc1ccccc1OCCNC(=O)c1cccs1	none (no result: PAX8 reporter)
O=C(N/N=C/c1ccco1)C1CC1c1ccccc1 (stereo not drawn)	none
COc1ccc(C)cc1N=Nc1ccc(O)c2ncccc12	Shn3 3UTR inh 90, EBV LMP1 NFkB 86, TRPM1 prom inh 72, aSyn UTR inh 68
O=C(C[C@@H]1C[C@H]2c3cc(NC(=O)NC4CCCC4)ccc3O[C@H]2[C@H](CO)O1)NCc1ccc(Oc2ccccc2)cc1	PAX8 reporter 66 (no result: Shn3 3UTR inh, EBV LMP1 NFkB, TRPM1 prom inh, aSyn UTR inh)
COc1ccc([Si](C)(C)[C@H]2[C@H](CCO)O[C@@]3(C(=O)N4c5c(cc(OC)cc53)C(C)=CC4(C)C)[C@@H]2C)cc1	PAX8 reporter 102.2 (no result: Shn3 3UTR inh, EBV LMP1 NFkB, TRPM1 prom inh, aSyn UTR inh)

Compound activity deposited in PubChem BioAssay by Broad Institute.
